This note sets out measurements from PubChem BioAssay (Tox21).

Where “and” joins values, the source holds several entries; their conditions need not be identical. Identical values can stand only once. Results filed as inconclusive are left out. Entries that show only a call come without a potency. Some compounds were tested as several samples or in several runs, with calls that do not always agree. Calls of active or inactive are those of the source. The call rests on the fitted dose curve; in most records, active means well fitted curve in the direction sought with a large enough effect in the repeat runs; inconclusive means weak or mixed curves; inactive means no such curve, though single readings can be large; an effect the other way counts as inactive or inconclusive.
Further: nearly all actives have a fitted effect of over 50% in size.

The first assay is described as follows: qHTS RealTime-Glo MT Cell Viability Assay in HEK293 cells - 32 hour (AID 1224868). Further: potency means the concentration at half of the fitted maximal effect. To be noted: RealTime-Glo luminescence; series mostly up to 76.8 µM. Put shortly:
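Homogeneous bioluminescent viability format in HEK293 cells (600 cells/well). Following 5 h at 37 C/5% CO2, 23 nL compound was pintooled; the signal was measured repeatedly during 40 h incubation.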
(In general: Quantitative high-throughput screening tests each substance at several concentrations.)
On to `CN1C(=O)CN=C(c2ccccc2)c2cc([N+](=O)[O-])ccc21`, for which the Potency entry was “inactive”.

For the compound `C1CCNCC1`, the Potency result was “inactive”.

As to `O=C(O)CCCOc1ccc(Cl)cc1Cl`, the Potency result was “inactive”.

For the compound `COc1ccc2c(c1OC)C(=O)O[C@H]2[C@@H]1c2cc3c(cc2CCN1C)OCO3`, the Potency entry was “inactive”.

For `CNC(=O)Oc1cccc(N=CN(C)C)c1`, the Potency result was “inactive”.

With `OCCCl`, the Potency result is “inactive”.

Regarding `O=[N+]([O-])/C=C/c1ccccc1`, the Potency is 7.03 µM (active) and 13.8 µM (active).

Turning to `O=S(=O)(c1ccccc1)c1ccccc1`, the Potency entry was “inactive”.

Consider `O=C(NC(=O)c1cc(F)c(F)cc1Cl)Nc1cc(F)ccc1N1CCC(C(=O)O)CC1`, for which the Potency entry was “inactive”.

Take `Clc1ccccc1`: the Potency result is “inactive”.

Regarding `O=C(O)COc1cc(Cl)c(Cl)cc1Cl`, the Potency result was “inactive and 15.5 µM (active)”.

Turning to `SCc1ccccc1`, the Potency result is “inactive”.

Turning to `O=C(O)C(O)C(O)C(=O)O` (stereo not drawn), the Potency result was “inactive”.

In the case of `O=C(O)c1ccc(=O)[nH]c1`, the Potency result is “inactive”.

Regarding `Cc1cnc(C2=NC(C)(C(C)C)C(=O)N2)c(C(=O)O)c1` (stereo not drawn), the Potency result was “inactive”.

Consider `CCC[N+](CCC)(CCC)CCC`, for which the Potency entry was “inactive”.

On to `CCCCCCCCn1sccc1=O`, for which the Potency is 11 µM (active) and 12.9 µM (active).

Turning to `Cc1nc2ccccc2c(=O)n1-c1ccccc1Cl`, the Potency was 21.4 µM (active).

Turning to `C[N+]1(CCC(C(N)=O)(c2ccccc2)c2ccccc2)CCCCC1`, the Potency entry is “inactive”.

For the compound `CCCCC(CC)COC(=O)c1c(Br)c(Br)c(Br)c(Br)c1C(=O)OCC(CC)CCCC` (stereo not drawn), the Potency entry was “inactive”.

Consider `CC(C)C1(C)N=C(c2ncccc2C(=O)O)NC1=O` (stereo not drawn), for which the Potency entry was “inactive”.

On to `Cc1ccccc1`, for which the Potency result was “inactive”.

With `CCCC1CCCCN1` (stereo not drawn), the Potency result is “inactive”.

As for `CC1(C)[C@H](C(=O)O[C@H](C#N)c2cccc(Oc3ccccc3)c2)[C@@H]1C=C(Br)Br`, the Potency entry is “inactive”.

For `C[Si](Cn1cncn1)(c1ccc(F)cc1)c1ccc(F)cc1`, the Potency was 25.4 µM (active) and 21.9 µM (active).

As to `O=C(O)C(F)(F)C(F)(F)C(F)(F)C(F)(F)C(F)(F)C(F)(F)C(F)(F)C(F)(F)F`, the Potency entry is “inactive”.

`CCOP(=O)(O)C(N)=O`: the Potency result is “inactive”.

As to `C[C@]12C=CC3=C4CCC(=O)C=C4CC[C@H]3[C@@H]1CC[C@@H]2O`, the Potency entry is “inactive”.

In the case of `CC(C)(C)NCC(O)c1ccccc1Cl` (stereo not drawn), the Potency result is “inactive”.

`O=C(NCNC(=O)NC1C(=O)NC(=O)N1CO)NC1C(=O)NC(=O)N1CO` (stereo not drawn): the Potency result is “inactive”.

With `Cc1ncc(C[n+]2csc(CCO)c2C)c(N)n1`, the Potency result was “inactive”.

With `C=C(C)C(=O)OCCCCOC(=O)C(=C)C`, the Potency result was “inactive”.

Another assay in a line: A CellTox Green Cytotoxicity Assay to monitor cytotoxicity in HEK293 cells - 0 hour (AID 1224869). To be noted: CellTox Green fluorescence; series mostly up to 76.8 µM. Put shortly: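 Cytotoxicity was tracked continuously in HEK293 cells by a DNA-binding dye excluded from viable cells. Compounds were transferred in DMSO 5 h after seeding; fluorescence was recorded at intervals up to 40 h.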
As for `CN1C(=O)CN=C(c2ccccc2)c2cc([N+](=O)[O-])ccc21`, the Potency result is “inactive”.

Take `C1CCNCC1`: the Potency entry was “inactive”.

As to `O=C(O)CCCOc1ccc(Cl)cc1Cl`, the Potency entry is “inactive”.

For the compound `COc1ccc2c(c1OC)C(=O)O[C@H]2[C@@H]1c2cc3c(cc2CCN1C)OCO3`, the Potency result is “inactive”.

Turning to `CNC(=O)Oc1cccc(N=CN(C)C)c1`, the Potency entry is “inactive”.

Regarding `O=S(=O)(c1ccccc1)c1ccccc1`, the Potency entry was “inactive”.

As for `Clc1ccc2ccccc2c1`, the Potency result was “inactive”.

Regarding `O=C(NC(=O)c1cc(F)c(F)cc1Cl)Nc1cc(F)ccc1N1CCC(C(=O)O)CC1`, the Potency result was “inactive”.

Turning to `Clc1ccccc1`, the Potency result is “inactive”.

Turning to `SCc1ccccc1`, the Potency entry is “inactive”.

As for `O=C(O)C(O)C(O)C(=O)O` (stereo not drawn), the Potency result is “inactive”.

`Cc1cnc(C2=NC(C)(C(C)C)C(=O)N2)c(C(=O)O)c1` (stereo not drawn): the Potency result is “inactive”.

Take `CCC[N+](CCC)(CCC)CCC`: the Potency entry is “inactive”.

For `CCCCCCCCn1sccc1=O`, the Potency result was “inactive”.

For the compound `Cc1nc2ccccc2c(=O)n1-c1ccccc1Cl`, the Potency result was “inactive”.

As for `C[N+]1(CCC(C(N)=O)(c2ccccc2)c2ccccc2)CCCCC1`, the Potency entry was “inactive”.

Regarding `CC(C)C1(C)N=C(c2ncccc2C(=O)O)NC1=O` (stereo not drawn), the Potency result was “inactive”.

Regarding `O=S(=O)(Cl)Cl`, the Potency entry was “inactive”.

Consider `Cc1ccccc1`, for which the Potency entry is “inactive”.

With `CCCC1CCCCN1` (stereo not drawn), the Potency result was “inactive”.

In the case of `CCCC[P+](CC)(CCCC)CCCC` (tested in a mixture with another compound), the Potency result is “inactive”.

Take `C[Si](Cn1cncn1)(c1ccc(F)cc1)c1ccc(F)cc1`: the Potency entry was “inactive”.

As for `O=C(O)C(F)(F)C(F)(F)C(F)(F)C(F)(F)C(F)(F)C(F)(F)C(F)(F)C(F)(F)F`, the Potency entry is “inactive”.

With `CCOP(=O)(O)C(N)=O`, the Potency entry is “inactive”.

As for `C[C@]12C=CC3=C4CCC(=O)C=C4CC[C@H]3[C@@H]1CC[C@@H]2O`, the Potency entry was “inactive”.

For the compound `CC(C)(C)NCC(O)c1ccccc1Cl` (stereo not drawn), the Potency result was “inactive”.

With `C=CCc1ccccc1O`, the Potency entry was “inactive”.

For the compound `O=C(NCNC(=O)NC1C(=O)NC(=O)N1CO)NC1C(=O)NC(=O)N1CO` (stereo not drawn), the Potency entry was “inactive”.

Turning to `Cc1ncc(C[n+]2csc(CCO)c2C)c(N)n1`, the Potency entry was “inactive”.

`COP(=O)(OC)OC(Br)C(Cl)(Cl)Br` (stereo not drawn): the Potency entry was “inactive”.

With `C=C(C)C(=O)OCCCCOC(=O)C(=C)C`, the Potency result was “inactive”.

On to `C=CCc1ccc(OC(=O)Cc2ccccc2)c(OC)c1`, for which the Potency result was “inactive”.

The next assay can be described thus: qHTS RealTime-Glo MT Cell Viability Assay in HepG2 cells - 40 hour (AID 1224870). Further: potency means the concentration at half of the fitted maximal effect. To be noted: RealTime-Glo luminescence; series mostly up to 76.8 µM. Summed up:
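HepG2 cells (600/well) mixed with RealTime-Glo MT reagent, settled 5 h at 37 C/5% CO2 before compound addition. Nonlytic NanoLuc luminescence from viable-cell prosubstrate reduction read repeatedly during 40 h treatment at 37 C.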
Turning to `CN1C(=O)CN=C(c2ccccc2)c2cc([N+](=O)[O-])ccc21`, the Potency result was “inactive”.

As to `C1CCNCC1`, the Potency entry was “inactive”.

`O=C(O)CCCOc1ccc(Cl)cc1Cl`: the Potency result is “inactive”.

`COc1ccc2c(c1OC)C(=O)O[C@H]2[C@@H]1c2cc3c(cc2CCN1C)OCO3`: the Potency entry is “inactive”.

Turning to `CNC(=O)Oc1cccc(N=CN(C)C)c1`, the Potency result was “inactive”.

For `OCCCl`, the Potency entry was “inactive”.

On to `O=[N+]([O-])/C=C/c1ccccc1`, for which the Potency is 19.8 µM (active) and 13.8 µM (active).

On to `O=S(=O)(c1ccccc1)c1ccccc1`, for which the Potency result is “inactive”.

As to `Clc1ccc2ccccc2c1`, the Potency entry is “inactive”.

For `O=C(NC(=O)c1cc(F)c(F)cc1Cl)Nc1cc(F)ccc1N1CCC(C(=O)O)CC1`, the Potency result is “inactive”.

Turning to `Clc1ccccc1`, the Potency entry is “inactive”.

Regarding `O=C(O)COc1cc(Cl)c(Cl)cc1Cl`, the Potency result was “inactive”.

Consider `SCc1ccccc1`, for which the Potency result was “inactive”.

Regarding `CC(C)[C@@H](C(=O)O[C@@H](C#N)c1cccc(Oc2ccccc2)c1)c1ccc(Cl)cc1`, the Potency entry was “inactive”.

Take `O=C(O)C(O)C(O)C(=O)O` (stereo not drawn): the Potency result is “inactive”.

For `O=C(O)c1ccc(=O)[nH]c1`, the Potency entry is “inactive”.

Take `Cc1cnc(C2=NC(C)(C(C)C)C(=O)N2)c(C(=O)O)c1` (stereo not drawn): the Potency entry was “inactive”.

As to `CCC[N+](CCC)(CCC)CCC`, the Potency result is “inactive”.

Take `CCCCCCCCn1sccc1=O`: the Potency is 43.7 µM (active) and 14.5 µM (active).

Take `Cc1nc2ccccc2c(=O)n1-c1ccccc1Cl`: the Potency result is “inactive”.

Consider `C[N+]1(CCC(C(N)=O)(c2ccccc2)c2ccccc2)CCCCC1`, for which the Potency result is “inactive”.

For the compound `CCCCC(CC)COC(=O)c1c(Br)c(Br)c(Br)c(Br)c1C(=O)OCC(CC)CCCC` (stereo not drawn), the Potency entry is “inactive”.

As to `CC(C)C1(C)N=C(c2ncccc2C(=O)O)NC1=O` (stereo not drawn), the Potency result was “inactive”.

For the compound `O=S(=O)(Cl)Cl`, the Potency result was “inactive”.

Take `Cc1ccccc1`: the Potency result is “inactive”.

For the compound `CCCC1CCCCN1` (stereo not drawn), the Potency result was “inactive”.

On to `CC1(C)[C@H](C(=O)O[C@H](C#N)c2cccc(Oc3ccccc3)c2)[C@@H]1C=C(Br)Br`, for which the Potency result was “inactive”.

Consider `CCCC[P+](CC)(CCCC)CCCC` (tested in a mixture with another compound), for which the Potency result is “inactive”.

As for `C[Si](Cn1cncn1)(c1ccc(F)cc1)c1ccc(F)cc1`, the Potency entry was “inactive”.

Regarding `O=C(O)C(F)(F)C(F)(F)C(F)(F)C(F)(F)C(F)(F)C(F)(F)C(F)(F)C(F)(F)F`, the Potency result is “inactive”.

Take `CCOP(=O)(O)C(N)=O`: the Potency entry is “inactive”.

`C[C@]12C=CC3=C4CCC(=O)C=C4CC[C@H]3[C@@H]1CC[C@@H]2O`: the Potency entry was “inactive”.

On to `CC(C)(C)NCC(O)c1ccccc1Cl` (stereo not drawn), for which the Potency result was “inactive”.

For the compound `C=CCc1ccccc1O`, the Potency entry was “inactive”.

For `O=C(NCNC(=O)NC1C(=O)NC(=O)N1CO)NC1C(=O)NC(=O)N1CO` (stereo not drawn), the Potency result was “inactive”.

Turning to `Cc1ncc(C[n+]2csc(CCO)c2C)c(N)n1`, the Potency entry is “inactive”.

With `COP(=O)(OC)OC(Br)C(Cl)(Cl)Br` (stereo not drawn), the Potency entry was “inactive”.

In the case of `C=C(C)C(=O)OCCCCOC(=O)C(=C)C`, the Potency entry was “inactive”.

Consider `C=CCc1ccc(OC(=O)Cc2ccccc2)c(OC)c1`, for which the Potency entry is “inactive”.
